Results from PubChem BioAssay.
The source made the active and inactive calls. Unless noted, no rule for the calls is given here.

Columns and labels:
[1] = compounds binding Alexa647 anti-His antibody – biochemical, small-molecule microarray, 635 nm fluorescence, artefact control for SMM control protein annotation, primary screen (AID 1128); conditions: higher = more signal;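 also: score merges feature fluorescence with signal-to-noise for each printed compound spot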
[2] = system: Human papillomavirus type 1a E7 protein (residues 1-88); experiment: HPV1a E7 small-molecule binders, primary screen, biochemical, small-molecule microarray, residues 1-88, 635 nm (AID 1129); conditions: small-molecule microarray binding, fluorescence 635 nm; higher = more signal
[3] = target: Focal adhesion kinase 1 (Homo sapiens) (UniProt Q05397); experiment: PTK2 protein binding on printed compound slides – biochemical, small-molecule microarray, 635/667 nm fluorescence, BSA, DTT, primary screen (AID 1130); conditions: 635 nm fluorescence, higher = more signal;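 also: composite of spot emission at 667 nm and signal to noise over triplicate slides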
[4] = system: Fibrinogen (Alexa647-labelled); experiment: Alexa647-fibrinogen binding to printed small molecules – biochemical, small-molecule microarray, 635/667 nm fluorescence, artefact control for SMM control-protein annotation, profiling panel (AID 1131); conditions: fibrinogen-A647 binding fluorescence, higher = more signal;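 also: z-score merges 667 nm fluorescence with per-spot signal-to-noise over triplicate slides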
[5] = target: Follistatin (Homo sapiens) (UniProt P19883); experiment: FST protein binding to printed compounds – biochemical, small-molecule microarray, 635/667 nm fluorescence, primary screen (AID 1132); conditions: 635 nm fluorescence, higher = more signal
[6] = target: Fibroblast growth factor 2 (Homo sapiens) (UniProt P09038); experiment: basic fibroblast growth factor binding to printed compounds – biochemical, small-molecule microarray, 635/667 nm fluorescence, primary screen (AID 1133); conditions: FGF2, fluorescence 635/667, higher = more signal
[7] = JC-1 mitochondrial potential readout, lung cancer cells – cell-based, A549, JC-1 fluorescence, basal, 24 h, 100 nL, profiling panel (AID 1138); conditions: higher = more signal;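 also: A549 lung adenocarcinoma cells under basal conditions with no added stimulus; test concentration not given here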
Lefty1 = Lefty1 protein binding to printed compounds – biochemical, small-molecule microarray, 635/667 nm fluorescence, primary screen (AID 1139); conditions: fluorescence 635/667, higher = more signal
[8] = system: wheat germ agglutinin (Triticum aestivum), Alexa647-labelled; experiment: Alexa647-WGA lectin binding to printed small molecules – biochemical, small-molecule microarray, 635/667 nm fluorescence, artefact control for SMM control-protein annotation, profiling panel (AID 1140); conditions: WGA-A647 binding, 635 nm fluorescence, higher = more signal;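 also: score merges 667 nm feature emission with signal to noise over triplicate slides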
[9] = target: Luciferin 4-monooxygenase (Photinus pyralis) (UniProt P08659); experiment: inhibition of purified Photinus pyralis luciferase – biochemical, luminescence, purified enzyme, 2006 set, primary screen (AID 1141); conditions: purified firefly luciferase, SteadyGlo luminescence, 30 min; higher = more signal, called active from +8 up or from −8 down;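 also: cell-free assay with purified firefly luciferase at 100 ng per well in PBS; test concentration not given here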
[10] = system: Wnt5a (protein binding on small-molecule microarray); experiment: small molecules binding Wnt5a protein – biophysical, small-molecule microarray, 635/667 nm fluorescence, primary screen (AID 1142); conditions: 635 nm fluorescence, higher = more signal;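 also: fluorescence read at 667 nm with signal to noise per printed feature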
[11] = ATP-based viability of Huh7 replicon cells – cell-based, CellTiter-Glo luminescence, basal, 48 h, cytotoxicity control for HCV replication inhibitor project, primary screen (AID 1143); conditions: higher = more signal, called active from +8 up or from −8 down;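 also: Huh7 hepatoma cells carrying a hepatitis C replication reporter with no stimulus; test concentration not given here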
[12] = Pseudomonas biofilm growth suppression – PAO1 strain, BacTiter-Glo luminescence, LB-PBS, primary screen (AID 1144); conditions: P. aeruginosa PAO1 biofilm, 12 h, higher = more signal
[13] = basal CRE-LacZ reporter activity in PC12 – cell-based, unstimulated, primary screen (AID 1145); conditions: no forskolin, luminescence, 4.5 h, higher = more signal, called active from +8 up or from −8 down
[14] = forskolin-driven CRE-LacZ activity in PC12 – cell-based, CRE-LacZ reporter, forskolin-stimulated, primary screen (AID 1146); conditions: luminescence, 4.5 h, higher = more signal, called active from +8 up or from −8 down;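 also: PC12 cells with 6xCRE LacZ reporter stimulated by forskolin 10 µM; beta-galactosidase reporter signal reflecting CREB driven transcription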
[15] = target: Streptavidin (Streptomyces avidinii) (UniProt P22629); experiment: compounds binding control protein streptavidin – biophysical, small-molecule microarray, 635/667 nm fluorescence, artefact control for SMM compound annotation, primary screen (AID 1147); conditions: higher = more signal;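 also: signal reflects streptavidin binding to arrayed compounds as a control protein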
[16] = probe aInhba binding on compound microarray – biochemical, small-molecule microarray, 635/667 nm fluorescence, primary screen (AID 1148); conditions: higher = more signal;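 also: score merges 667nm spot fluorescence with signal-to-noise for antibody binding to printed compounds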
Torsin-1A (Homo sapiens) [17] = target: Torsin-1A (Homo sapiens) (UniProt O14656); experiment: TOR1A wild-type binding on microarray – cell lysate, small-molecule microarray, lysate, 635/667 nm, primary screen (AID 1149); conditions: COS7 hTOR1A-WT lysate, 635 nm fluorescence, higher = more signal
Torsin-1A (Homo sapiens) [18] = target: Torsin-1A (Homo sapiens) (UniProt O14656); experiment: torsin A mutant lysate binding on microarrays – cell lysate, small-molecule microarray, COS7 lysate, 635/667 nm fluorescence, primary screen (AID 1150); conditions: COS7 hTOR1A mutant lysate, 635 nm fluorescence, higher = more signal;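 also: score pools 667 nm emission and signal to noise measuring lysate protein binding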
[19] = system: Sonic hedgehog protein (Shh); experiment: Sonic hedgehog microarray binding compounds – biochemical, small-molecule microarray, 635/667 nm fluorescence, primary screen (AID 1151); conditions: 635 nm fluorescence, higher = more signal;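 also: Shh protein binding to compounds spotted on small-molecule microarray slides; score combines spot fluorescence intensity with signal-to-noise across triplicate slides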

Sequence of Focal adhesion kinase 1 (Homo sapiens) (Q05397 whole entry, looked up): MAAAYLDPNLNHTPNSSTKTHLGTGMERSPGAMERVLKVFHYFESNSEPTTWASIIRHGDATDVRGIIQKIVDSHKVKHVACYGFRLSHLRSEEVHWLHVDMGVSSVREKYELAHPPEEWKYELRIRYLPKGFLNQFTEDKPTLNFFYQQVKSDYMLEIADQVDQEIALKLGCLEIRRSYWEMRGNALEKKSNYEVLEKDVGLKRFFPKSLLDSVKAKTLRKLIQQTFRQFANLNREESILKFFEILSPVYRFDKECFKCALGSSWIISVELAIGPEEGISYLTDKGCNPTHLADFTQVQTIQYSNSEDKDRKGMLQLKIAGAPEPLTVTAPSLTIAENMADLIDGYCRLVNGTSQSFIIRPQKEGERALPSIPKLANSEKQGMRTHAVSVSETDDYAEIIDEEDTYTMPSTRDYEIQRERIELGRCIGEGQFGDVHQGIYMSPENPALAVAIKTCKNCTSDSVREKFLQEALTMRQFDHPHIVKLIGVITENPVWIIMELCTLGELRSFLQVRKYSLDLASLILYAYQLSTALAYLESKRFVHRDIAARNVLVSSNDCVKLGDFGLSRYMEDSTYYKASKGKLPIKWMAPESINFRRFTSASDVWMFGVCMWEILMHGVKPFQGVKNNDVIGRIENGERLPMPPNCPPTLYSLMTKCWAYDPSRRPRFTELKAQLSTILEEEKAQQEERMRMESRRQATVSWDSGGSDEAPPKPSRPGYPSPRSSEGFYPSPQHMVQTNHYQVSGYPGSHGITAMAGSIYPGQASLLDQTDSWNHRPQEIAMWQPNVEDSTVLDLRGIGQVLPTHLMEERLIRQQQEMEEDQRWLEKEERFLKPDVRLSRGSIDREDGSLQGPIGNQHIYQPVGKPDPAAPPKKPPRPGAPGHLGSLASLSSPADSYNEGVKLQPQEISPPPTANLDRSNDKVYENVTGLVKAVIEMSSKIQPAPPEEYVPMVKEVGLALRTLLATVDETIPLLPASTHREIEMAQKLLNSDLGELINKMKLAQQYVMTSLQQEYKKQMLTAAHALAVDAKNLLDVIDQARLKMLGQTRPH
Sequence of Fibroblast growth factor 2 (Homo sapiens) (P09038 whole entry, looked up): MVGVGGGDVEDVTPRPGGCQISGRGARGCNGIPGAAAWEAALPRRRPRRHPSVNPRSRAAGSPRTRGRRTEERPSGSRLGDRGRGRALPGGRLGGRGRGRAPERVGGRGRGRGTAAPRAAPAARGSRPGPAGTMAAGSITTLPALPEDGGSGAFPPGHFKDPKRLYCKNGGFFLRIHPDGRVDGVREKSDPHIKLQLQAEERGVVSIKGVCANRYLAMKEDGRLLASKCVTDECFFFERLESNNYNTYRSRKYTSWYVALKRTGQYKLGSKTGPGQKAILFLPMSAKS
Sequence of Streptavidin (Streptomyces avidinii) (P22629 whole entry, looked up): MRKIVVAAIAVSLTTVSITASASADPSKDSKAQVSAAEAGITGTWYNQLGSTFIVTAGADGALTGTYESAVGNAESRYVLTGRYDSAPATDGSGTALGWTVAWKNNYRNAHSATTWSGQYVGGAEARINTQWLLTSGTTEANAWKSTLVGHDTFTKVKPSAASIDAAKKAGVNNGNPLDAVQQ
Sequence of Torsin-1A (Homo sapiens) (O14656 whole entry, looked up): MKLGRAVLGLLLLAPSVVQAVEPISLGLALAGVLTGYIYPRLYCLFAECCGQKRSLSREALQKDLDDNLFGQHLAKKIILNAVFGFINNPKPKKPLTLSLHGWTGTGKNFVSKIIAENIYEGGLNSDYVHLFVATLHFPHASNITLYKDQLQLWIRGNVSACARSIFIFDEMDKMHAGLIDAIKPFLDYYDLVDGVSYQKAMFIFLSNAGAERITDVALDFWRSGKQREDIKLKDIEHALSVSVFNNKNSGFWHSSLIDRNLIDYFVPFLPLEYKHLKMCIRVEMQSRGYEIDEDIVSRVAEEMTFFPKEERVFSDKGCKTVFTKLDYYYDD
Sequence of Luciferin 4-monooxygenase (Photinus pyralis) (P08659 whole entry, looked up): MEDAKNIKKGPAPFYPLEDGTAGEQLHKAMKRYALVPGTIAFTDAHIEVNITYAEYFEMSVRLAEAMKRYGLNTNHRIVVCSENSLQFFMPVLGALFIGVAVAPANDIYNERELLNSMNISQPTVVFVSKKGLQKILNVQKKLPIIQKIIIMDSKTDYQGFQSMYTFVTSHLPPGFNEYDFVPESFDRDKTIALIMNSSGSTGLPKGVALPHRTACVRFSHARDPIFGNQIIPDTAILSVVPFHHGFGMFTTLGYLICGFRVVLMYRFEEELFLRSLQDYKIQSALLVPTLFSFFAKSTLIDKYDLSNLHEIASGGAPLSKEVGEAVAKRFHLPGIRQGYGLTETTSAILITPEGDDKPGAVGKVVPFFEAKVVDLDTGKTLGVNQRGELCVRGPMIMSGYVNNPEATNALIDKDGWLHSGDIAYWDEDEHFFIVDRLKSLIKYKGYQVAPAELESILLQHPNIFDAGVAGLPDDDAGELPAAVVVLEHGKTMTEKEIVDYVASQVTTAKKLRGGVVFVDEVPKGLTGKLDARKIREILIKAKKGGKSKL
Sequence of Follistatin (Homo sapiens) (P19883 whole entry, looked up): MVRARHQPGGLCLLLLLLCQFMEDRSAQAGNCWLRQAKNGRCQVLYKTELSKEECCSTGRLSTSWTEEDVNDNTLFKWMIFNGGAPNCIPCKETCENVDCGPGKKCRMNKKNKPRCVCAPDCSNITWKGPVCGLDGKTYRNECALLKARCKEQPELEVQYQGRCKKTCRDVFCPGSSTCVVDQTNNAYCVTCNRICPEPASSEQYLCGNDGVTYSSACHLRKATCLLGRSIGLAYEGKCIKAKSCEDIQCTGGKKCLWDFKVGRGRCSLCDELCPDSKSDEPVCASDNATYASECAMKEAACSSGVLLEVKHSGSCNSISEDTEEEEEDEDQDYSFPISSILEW

SMILES	composite z-score [1]	composite z-score [2]	composite z-score [3]	composite z-score [4]	composite z-score [5]	composite z-score [6]	z-score [7]	composite z-score (Lefty1)	composite z-score [8]	z-score [9]	composite z-score [10]	z-score [11]	z-score [12]	z-score [13]	z-score [14]	composite z-score [15]	composite z-score [16]	composite z-score (Torsin-1A (Homo sapiens) [17])	composite z-score (Torsin-1A (Homo sapiens) [18])	composite z-score [19]
O=C1c2ccccc2[C@@]2(Cc3ccccc3N(C3CC3)C2=O)[C@H](c2ccc(CO)cc2)N1Cc1ccccc1C(F)(F)F	0.534	-0.453	0.13	-1.41	-1.41	-1.09	-0.511	-1.32	0.286	0.62 (inactive)	-0.145	-4.35 (inactive)	-0.459 (inactive)	-0.258 (inactive)	-0.0879 (inactive)	-1.07	0.21	-1.02	-0.77	-0.537
CCCNC(=O)OC[C@H]1O[C@H](CCON=C[C@@H](OC)[C@H](C)C=CCC(=O)OC)C=C[C@@H]1Oc1ccc(OC)cc1	2.2	-0.0259	-0.0322	0.325	0.0998	0.109	0.139	0.548	0.183	-0.276 (inactive)	-0.0615	-0.444 (inactive)	1.18 (inactive)	3.46 (inactive)	0.963 (inactive)	-0.351	-0.206	0.525	0.422	1.05
C=C(/C(=C/C[C@@H](OC(=O)c1ccncc1)c1ccc(OCCO)cc1)c1cnc2ccccc2c1)C(C)C	1.03	1.13	-0.616	0.806	1.43	1.17	0.809	1.5	0.976	-2.06 (inactive)	0.73	-8.41 (active)	-0.56 (inactive)	6.47 (inactive)	-0.209 (inactive)	0.283	0.0108	1.55	0.815	2.11
CCOC(=O)CCN1C(=O)[C@H]2[C@H]3[C@H](O)[C@H](O)CC(=NOC[C@@H](O)COCc4ccco4)[C@@H]3CC[C@H]2C1=O	1.08	-0.0069	0.144	0.825	-0.977	0.225	0.928	-0.219	0.0513	0.542 (inactive)	-0.0579	-0.632 (inactive)	-0.35 (inactive)	0.251 (inactive)	0.069 (inactive)	0.663	-0.197	0.584	-0.0032	-0.825
[N-]=[N+]=NCc1ccccc1[C@@H]1OC(c2ccc(OCCCO)cc2)=N[C@]1(Cc1ccccc1)C(=O)N1CCOCC1	2.32	1.11	0.373	0.998	1.15	0.593	1.23	0.115	1.26	-0.633 (inactive)	0.599	-3.55 (inactive)	0.369 (inactive)	-0.0017 (inactive)	0.531 (inactive)	1.66	0.618	3.2	3.32	0.0283
CC(CCN1CCc2nc(-c3ccccc3)c(-c3ccccc3)cc2C1)=NOC[C@@H](C)[C@H](OCc1ccccc1)C(C)C	1.45	-1.69	0.123	-0.242	-1.45	-1.14	0.436	-0.677	-0.469	-1.09 (inactive)	-0.492	0.232 (inactive)	-0.612 (inactive)	2.07 (inactive)	-0.17 (inactive)	-0.717	-0.261	-2.11	-1.21	-0.819
C=CC[C@]1(C(=O)NCc2ccccc2)N=C(c2ccc(OCCCO)cc2)O[C@H]1c1ccccc1	-0.158	1.22	0.115	0.632	0.431	-0.35	0.453	-0.0085	0.366	0.185 (inactive)	-0.2	-4.19 (inactive)	-0.71 (inactive)	0.848 (inactive)	1.34 (inactive)	-0.134	-0.003	1.04	1.39	-0.872
NC(=O)NCC#Cc1ccc2c(c1)[C@]1(C(=O)N2)[C@H](c2ccc(O)cc2)N2[C@H](c3ccccc3)[C@H](c3ccccc3)OC(=O)[C@H]2[C@@H]1C(=O)N1CCCCCCC1	0.687	0.564	-0.222	0.161	1.34	0.25	0.296	1.02	0.604	0.363 (inactive)	0.2	-0.502 (inactive)	-0.75 (inactive)	-0.231 (inactive)	-0.674 (inactive)	0.393	1.23	-0.067	0.609	1.06
COC(=O)[C@]1(CO)N=C(c2ccc(OCCCO)cc2)O[C@@H]1c1ccccc1N=[N+]=[N-]	1.3	0.541	-0.277	0.633	1.43	1.6	0.299	0.83	-0.119	-1.64 (inactive)	0.421	0.159 (inactive)	0.393 (inactive)	-0.609 (inactive)	-0.736 (inactive)	-0.435	0.0646	1.85	1.9	2.05
C=C(CCCC)C(=O)CC[C@@H](OC(C)=O)c1cccc(OCCO)c1	0.936	-0.864	-0.0296	-0.75	1.3	0.829	-0.497	0.932	-1.1	-0.879 (inactive)	0.0837	-7.53 (inactive)	-0.0381 (inactive)	9.03 (active)	2.58 (inactive)	-0.543	-0.21	1.29	0.594	1.56
CC(C)(C)N1C(=O)[C@H]2[C@H]3[C@H](O)[C@H](O)CC(=NO[C@@H]4O[C@H](CO)[C@@H](O)[C@H](O)[C@H]4O)[C@@H]3CC[C@H]2C1=O	1.14	1.08	1.04	0.747	1.09	0.762	-0.0208	1.13	0.398	0.0997 (inactive)	0.324	-2.45 (inactive)	0.0108 (inactive)	0.518 (inactive)	0.217 (inactive)	-0.223	0.0051	0.217	0.254	1.53
CC[C@@H](c1ccccc1)n1c(=O)n2n(c1=O)[C@H]1[C@H](O)[C@@H]3O[C@@H]3C(=NOCC(C)C)[C@H]1CC2	0.356	0.0566	-0.267	-0.203	0.38	0.0571	-0.492	0.542	-0.0401	0.292 (inactive)	-0.11	0.529 (inactive)	0.51 (inactive)	0.786 (inactive)	0.671 (inactive)	-0.36	-0.0405	-0.132	-0.115	0.636
CC(=O)O[C@H]1C2=C(C(=O)[C@@H]3O[C@@H]31)[C@H]1C(C)O[C@@H]2[C@@]23C(=O)[C@@H]4O[C@@H]4[C@@H](O)C2=CO[C@H](C)[C@@H]13 (stereo not given in full)	0.0831	0.154	-0.0962	-0.735	-0.419	0.877	-1.12	0.0364	-0.933	0.327 (inactive)	0.129	-1.6 (inactive)	0.968 (inactive)	0.108 (inactive)	4.27 (inactive)	-0.503	-0.214	0.0116	0.0652	0.283
COc1ccc(COC(=O)NN=C2C[C@@H](O)[C@@H](O)[C@@H]3[C@@H]4C(=O)N(c5ccc(F)cc5F)C(=O)[C@@H]4CC[C@@H]23)cc1	0.257	-0.769	0.0141	0.794	-0.409	-0.0007	-0.604	-0.291	0.744	0.506 (inactive)	-0.207	0.0335 (inactive)	1.02 (inactive)	1.61 (inactive)	-0.0874 (inactive)	0.509	-0.0762	-0.372	0.389	-1.13
Cc1ccc(S(=O)(=O)N[C@@H]2COC(=O)[C@H](C)COC(=O)CC=C[C@H]2C)cc1	-0.419	-0.0268	-0.232	-0.305	1.35	0.98	0.26	1.38	-0.277	-0.181 (inactive)	0.0114	0.405 (inactive)	0.317 (inactive)	0.0676 (inactive)	-0.262 (inactive)	0.134	-0.224	1.06	0.615	1.91
C[C@@H]1C=CCC(=O)OC[C@H](C)C(=O)OC[C@H]2O[C@H]1C=C[C@H]2O	-0.31	-0.307	-0.174	0.303	0.208	0.577	0.328	0.781	0.59	-1.1 (inactive)	0.263	0.196 (inactive)	-0.0585 (inactive)	-0.2 (inactive)	0.165 (inactive)	-0.392	-0.105	-0.0292	0.188	1.09
CC(=O)OC[C@H]1O[C@H](CC=NOC[C@@H](C)[C@H](OCc2ccccc2)C(C)C)C=C[C@@H]1OC(C)=O	-1.2	0.284	-0.351	-0.344	0.264	0.155	-1.02	0.752	-0.21	1.34 (inactive)	-0.0373	-0.23 (inactive)	-0.369 (inactive)	2.04 (inactive)	0.494 (inactive)	-0.0152	-0.0504	-0.0387	0.0881	0.583
O=C1CCCC=C1C(O)CCOCc1ccccc1 (stereo not given)	-0.467	-0.406	-0.0626	-1	0.112	0.102	-0.758	0.484	-0.123	-0.0361 (inactive)	-0.0912	0.056 (inactive)	0.964 (inactive)	0.11 (inactive)	0.0483 (inactive)	0.787	-0.2	0.728	0.0645	0.307
